# Screening data: PubChem, National Center for Advancing Translational Sciences (NCATS)
# KCNH2 WT inh: inhibitors of human wildtype KCNH2 potassium channel | U2OS, BacMam KCNH2, thallium flux FluxOr; hits give low values | hit rate 0.37% among 340,000 | activity change, % at 1.84 µM | AID 720551 | Q12809;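 active = maximum activity change below -70%; inconclusive = maximum activity change between -70% and -50%; inactive = maximum activity change above -50%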
#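 U2OS cells were transduced with wild-type KCNH2 virus (2.03 x 10^8 / mL) for 4 h at room temperature, then cultured overnight at 37 C. Thallium flux was read with FluxOr dye. Rate constants were normalized to DMSO controls.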
# KDM4E inh: JMJD2E (human) inhibition | B2RXH2 | JMJD2E catalytic domain, FDH-coupled NADH fluorescence (FDH is formaldehyde dehydrogenase) | Potency, µM (series often up to 57.1 µM), for the others: at the top dose activity change, negative = inhibition, actives largely listed as inhibitors | hit rate 1.6% among 230,000; active = well fitted inhibition curve with a large enough effect, not every such curve was filed as active; inconclusive = small, poorly fitted or top-dose-only effect, or another doubt; inactive = no such curve, though single readings can be large or run the other way;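 note: potency is the fitted concentration of half-maximal effect; 0% = wells with enzyme and -100% = buffer wells without enzyme; nearly all actives have a fitted effect of over 50% in size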
# Six1-Eya2 inh: blocks human Six1 binding to Eya2; AlphaScreen GST-Six1/His-Eya2 binding, biochemical; hits give low values; hit rate 0.56% among 360,000; activity change, % (no concentration beside the values); Q15475+O00167
# Target sequence (O00167 whole entry, looked up): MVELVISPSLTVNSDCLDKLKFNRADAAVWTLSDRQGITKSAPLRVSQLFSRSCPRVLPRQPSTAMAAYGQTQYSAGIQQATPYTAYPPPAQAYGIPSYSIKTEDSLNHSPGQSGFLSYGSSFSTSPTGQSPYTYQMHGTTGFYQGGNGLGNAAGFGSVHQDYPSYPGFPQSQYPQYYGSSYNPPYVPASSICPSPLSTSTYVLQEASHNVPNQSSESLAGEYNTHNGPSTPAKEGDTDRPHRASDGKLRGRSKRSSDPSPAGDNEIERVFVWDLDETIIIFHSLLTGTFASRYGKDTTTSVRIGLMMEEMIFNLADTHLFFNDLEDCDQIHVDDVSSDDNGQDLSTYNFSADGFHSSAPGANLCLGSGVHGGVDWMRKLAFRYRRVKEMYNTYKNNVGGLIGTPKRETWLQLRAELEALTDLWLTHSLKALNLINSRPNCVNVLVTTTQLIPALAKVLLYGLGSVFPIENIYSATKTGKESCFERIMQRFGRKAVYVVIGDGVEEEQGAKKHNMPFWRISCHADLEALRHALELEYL
# Target sequence (Q15475 whole entry, looked up): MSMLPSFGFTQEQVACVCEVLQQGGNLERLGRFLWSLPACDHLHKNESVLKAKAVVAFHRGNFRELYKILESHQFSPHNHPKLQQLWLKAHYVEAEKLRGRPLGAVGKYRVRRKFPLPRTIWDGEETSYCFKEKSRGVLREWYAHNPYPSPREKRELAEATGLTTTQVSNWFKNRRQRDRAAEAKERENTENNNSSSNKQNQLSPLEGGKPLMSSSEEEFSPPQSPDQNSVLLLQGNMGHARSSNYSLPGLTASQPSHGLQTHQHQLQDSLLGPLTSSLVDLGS
#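 AlphaScreen luminescence read after one hour at 37 °C in darkness. Pin-transferred compounds met GST-Six1 and His-Eya2 protein (5X stock 250 nM/500 nM) plus glutathione donor and Ni-chelate acceptor beads (5X, 50 ug/mL).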
# CtBP-E1A inh: CtBP/E1A binding inhibition | AlphaScreen GST-E1A/His-CtBP binding, 1536-well; hits give low values | activity change, % (test concentration not listed) | hit rate 0.49% among 340,000 | AID 651724
#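 GST-E1A and His-tagged CtBP (125 nM each as 5X stock) were preincubated with pin-transferred compound for 2 h at 37 °C in the dark, then glutathione donor and nickel acceptor beads were added for 1 h before AlphaScreen reading.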
# KCNH2 3.1 block: inhibitors of human KCNH2 3.1 potassium channel isoform; AID 720553; hit rate 0.95% among 340,000; activity change, % (tested at about 1.8 µM); U2OS KCNH2 3.1, thallium flux FluxOr; hits give low values;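 active = maximum activity change below -70%; inconclusive = maximum activity change from -70% to -50%; inactive = maximum activity change above -50%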;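 note: thallium influx rate constant from kinetic fluorescence after stimulation buffer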
#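 Normalized rate constant (relative to positive and negative DMSO controls) derived from a 2 min kinetic fluorescence read after stimulation; U2OS cells expressing the 3.1 isoform via virus at 1.77 x 10^8 /mL.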
# Active calls of the source: *; ? = inconclusive; . = no result shown. In the library only some 2% were active in any assay of this set; here they are far more common. Cut-off read from the data, not from the text of the source, unless noted: active = activity change below about -65%; inconclusive = mostly about -30% to -63%; inactive = weaker than that. Unless noted, % is set by controls: 0 for no effect and ±100 for the full control effect.
SMILES,KCNH2 WT inh,KDM4E inh,Six1-Eya2 inh,CtBP-E1A inh,KCNH2 3.1 block
O=C(CSc1ccc2nnc(-c3cccnc3)n2n1)Nc1ccc(F)cc1F,15.8,.,?,-69.0*,.
CN(C)c1ccc(C=c2c3ccccc3n3c2cc(-c2ccc(Cl)cc2)[n+]3C)cc1,-207.1*,.,?,18.4,-190.6*
C#CCNc1cc(C)nc2ncnn12,1.3,-0.3%,8.2,4.6,-0.2
O=C(Nc1ccc(F)cc1F)NC1CC1,16.6,0.8%,15.3,24.2,7.2
Cc1cc(Br)c(NC(=O)CSc2n[nH]c(N)n2)c(Br)c1,-8.2,.,0.7,1.3,10.6
CC(C)C[C@H]1CN=C(N(C)C)N1CCc1cccc(F)c1,9.5,.,5.1,-8.6,-107.2*
CCN(CC)CCOC(=O)C(Cc1cccc2ccccc12)CC1CCCO1 (stereo unspecified),18.6,22.4µM*,-10.5,-15.7,0.3
Cc1ccc(S(=O)(=O)N2C=CC(C(F)(F)F)=NCC2)cc1,-76.5*,6.8%,9.1,-3.1,13.3
Cc1ccc(NS(=O)(=O)c2cccc(C(=O)NC3CCN(Cc4ccccc4)CC3)c2)c(C)c1,-2.1,.,-1.7,8.6,-102.2*
Cc1cc(C)cc(N(CC(=O)NCc2ccco2)C(=O)CCC(=O)Nc2nccs2)c1,6.2,-1.4%,-1.4,-8.3,-71.8*
O=C(CCCN1CCC(NC(=O)c2ccccc2)CC1)c1ccc(Cl)cc1,-3.6,.,-0.3,1.3,-106.0*
Cc1c2cnn(CC(=O)NCCCN3CCCCC3C)c(=O)c2c(C)n1Cc1ccccc1 (stereo unspecified),7.7,.,-1.3,-11.7,2.4
Nc1nc(-c2ccccc2)c(N=Nc2cccc3ccccc23)s1,0.2,-9.4%,-78.1*,-93.3*,4.1
Cc1ccc(CCNC(=O)C2CCN(S(=O)(=O)c3ccc4c(c3)CCC(=O)N4)CC2)cc1,-3.1,-25.8%,-1.2,3.4,-4.9
Cc1ccc(-c2ocnc2C(=O)Nc2ccccc2NC(=O)c2ccccn2)cc1,-1.9,.,-5.4,-2.0,-2.6
Fc1ccc(CN2CCN(c3ncnc4scc(-c5ccc(F)cc5)c34)CC2)cc1,25.9,.,-12.5,-11.7,-22.6
O=C(NCCCn1ccnc1)c1cc(-c2cccc(O)c2)on1,-3.3,1.0%,-11.4,.,-6.9
Nc1nc(-c2ccccc2)c(N=Nc2ccccc2Cl)s1,-5.5,-0.1%,-75.8*,-66.9*,-23.3
CC(C)N=c1scc(-c2cccs2)n1/N=C/c1ccc(O)c(O)c1O,12.2,28.2µM*,-76.3*,?,2.2
Nc1c(S(=O)(=O)O)cc(NC(=O)c2ccccc2)c2c1C(=O)c1ccccc1C2=O,1.7,.,-70.6*,.,-42.0
O=[N+]([O-])c1ccc(Oc2cccc3cccnc23)c([N+](=O)[O-])c1,-3.4,4.0%,?,-78.6*,-22.4
COc1ccc(NC(=O)C2CCCN(S(=O)(=O)c3ccc4c(c3)CCCN4C(C)=O)C2)cc1 (stereo unspecified),-0.5,.,-7.3,-6.4,1.0
Cc1cnc2c(c1)C(=O)c1ccccc1-2,0.9,.,-7.8,.,-110.5*
Cc1ccc(SC[C@H](Cc2ccccc2)N2CCN(CCc3ccccc3)CCC2=O)cc1,-100.9*,-21.3%,-8.9,-22.8,-106.3*
O=c1cc(-c2ccccc2Cl)oc2cccc(O)c12,5.9,6.8%,-1.1,.,8.6
SMILES,KCNH2 WT inh,KDM4E inh,Six1-Eya2 inh,CtBP-E1A inh,KCNH2 3.1 block
C=CCOn1c(=O)c(-c2ccccc2)[n+]([O-])c2ccccc21,-12.6,20µM*,4.4,8.7,-6.1
CCc1ccc(C2CC(=O)N3CN(c4ccccc4)CSC3=C2C#N)cc1 (stereo unspecified),2.3,?,0.0,1.8,-5.4
COc1ccc(CC(=O)OCC(=O)NC(=O)NC2CCCCC2)cc1,-0.8,1.0%,2.2,-2.6,1.0
CC(=O)NNC(=O)C(O)(c1ccccc1)c1ccccc1,3.1,-1.8%,0.7,2.6,15.4
Cc1onc(-c2ccccc2)c1C(=O)NC(=S)NNC(=O)c1ccc(O)cc1,6.9,2.4%,-8.9,-3.9,13.3
CCCCn1c2c(c(=O)n(C)c1=O)C(c1ccc(OC)cc1)N1CCCCCC1=N2 (stereo unspecified),-5.4,?,2.1,-1.1,-75.1*
COc1cccc(C2=CC(=O)C[C@H](c3ccc(Cl)cc3)C2)c1OC,0.7,.,-11.2,-6.1,-129.0*
Nc1c(Cl)ncnc1N/N=C/c1ccccn1,0.5,20µM*,-87.0*,-86.3*,-13.3
CCOc1ccc(N(CC(=O)NC2CCCCC2)C(=O)CCC(=O)Nc2nccs2)cc1,5.5,.,5.6,0.8,-90.8*
COc1ccc(CC(=O)N/N=C/C=C/c2ccc3c(c2)OCO3)cc1OC,2.1,-62.9%,-68.8*,-17.7,-5.2
Fc1ccccc1C1CC(c2ccco2)=Nc2ccccc2S1 (stereo unspecified),-7.2,28.2µM*,-14.0,0.3,-8.6
O=S(=O)(Nc1ccc(S(=O)(=O)Nc2nccs2)cc1)c1ccc(Br)cc1,-3.9,.,-5.3,-4.7,5.7
CCc1cccc2c1Sc1ccccc1CC2N1CCNCC1 (stereo unspecified),1.6,.,-3.4,.,-76.7*
C/C=C(\C)C(=O)Nc1cccc(C2=NOC3(C2)C[C@@H](C(N)=O)N(C(=O)c2ccccc2C(=O)c2ccccc2)C3)c1 (stereo partly specified),1.3,-21.9%,-3.2,-3.4,9.7
CC(C)[C@H](Nc1ccc(S(=O)(=O)N2CCOCC2)cc1[N+](=O)[O-])C(=O)OCC(N)=O,3.4,4.9%,5.0,0.0,-19.3
O=C(CNC(=S)N(CCCN1CCOCC1)Cc1cccs1)NCCCN1CCOCC1,19.0,-2.0%,9.7,-7.8,14.9
COC(=O)c1ccc(NCc2cc(O)ccc2O)cc1O,9.2,.,-18.5,1.3,9.1
O=C(N/N=C/c1cc(Cl)cc([N+](=O)[O-])c1O)c1ccccc1NS(=O)(=O)c1cccs1,-2.6,6.31µM*,-77.0*,-0.8,0.8
CCCc1ccc(OCC(O)CN2CCN(c3ccccn3)CC2)cc1 (stereo unspecified),1.1,.,0.3,-18.1,-76.5*
CCOC(=O)N1CCN(Cc2cc(Cl)c3cccnc3c2O)CC1,-4.1,-2.7%,-77.6*,-90.9*,23.5
CCN=c1scc(-c2cccs2)n1/N=C/c1cc(OC)ccc1O,-5.5,-5.6%,?,?,-1.9
O=c1cc(-c2ccccc2)oc2cc(O)c(O)cc12,.,28.2µM*,.,.,.
CC1(C)Cc2c(cnn2-c2ccc(F)cc2)C(NC(=O)c2ccoc2)C1 (stereo unspecified),?,.,-0.9,1.6,-80.9*
CCCCc1ccc(NC(=S)N2CCC(O)CC2)cc1,-0.1,6.6%,-3.4,4.1,7.9
